{
  "source": "PubChem BioAssay (NCI)",
  "note": "Values joined by “and” are separate entries in the source; they are usually repeats but may differ in a detail not shown here. Identical values can stand only once. Compounds without any hit were thinned out: in the full panel of roughly 79,000, 15% have a hit. Where a structure was tested more than once in an assay, its records may differ in their call. Active and inactive are the calls of the source. Rule as the data show it: active = growth inhibition above about 70%; inactive = the rest.",
  "data": [
    {"assay": "NCI Yeast Anticancer Drug Screen. Data for the bub3 strain (AID 167)", "conditions": "S. cerevisiae bub3 mutant strain, at 50.0 µM (retest, dose inferred, filed as 5.0), stronger effect = higher value", "procedure,_shortened": "(§1)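 Growth of a checkpoint-deficient yeast mutant is measured after compound exposure. Values represent inhibition relative to vehicle.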", "values": [
      {"compound": "O=c1[nH]cnc2[nH]cc(CN3CCCCC3)c12", "growth inhibition": "-1% (inactive)"},
      {"compound": "NCCBr", "growth inhibition": "-6% (inactive)"},
      {"compound": "CSc1ncc(COP(=S)(OCc2cnc(SC)nc2N)OCc2cnc(SC)nc2N)c(N)n1", "growth inhibition": "-3% (inactive)"},
      {"compound": "O=[N+]([O-])c1ccc(O)c(Cl)c1", "growth inhibition": "25% (inactive)"},
      {"compound": "CCN(CC)CC(=O)c1ccc2c(ccc3ccccc32)c1", "growth inhibition": "99% (active)"},
      {"compound": "Cc1ccc([C@H]2N[C@@H]2c2ccccn2)cc1", "growth inhibition": "-2% (inactive)"},
      {"compound": "CCC1(C2=CCCCC2)C(=O)NC(=S)NC1=O", "growth inhibition": "62% (inactive)"},
      {"compound": "Cn1cnc(C(=N)[Se])c1N", "growth inhibition": "94% (active)"},
      {"compound": "CCOC(=O)NC(=S)[S][Sb]([S]C(=S)NC(=O)OCC)[S]c1nc2ccc(N=Nc3ccc(NS(=O)(=O)c4ccc(NC(=O)C(N5CC5)(N5CC5)N5CC5)cc4)cc3)cc2s1", "growth inhibition": "99% (active)"},
      {"compound": "COc1ccccc1/C=C(/C)[N+](=O)[O-]", "growth inhibition": "99% (active) and 100% (active)"},
      {"compound": "O=c1oc2ccccc2c(O)c1C(c1ccc(OCc2ccccc2)cc1)c1c(O)c2ccccc2oc1=O", "growth inhibition": "95% (active)"},
      {"compound": "COc1cc(N(CCCl)CCCl)ccc1C=Nc1cccc(Cl)c1", "growth inhibition": "14% (inactive)"},
      {"compound": "O=[N+]([O-])c1cc2c([N+](=O)[O-])cccc2o1", "growth inhibition": "98% (active)"},
      {"compound": "ClCCN(CCCl)c1ccc(C2N(Cc3ccc(N(CCCl)CCCl)cc3Cl)CCCN2Cc2ccc(N(CCCl)CCCl)cc2Cl)cc1", "growth inhibition": "99% (active)"},
      {"compound": "CCN(Cc1ccccc1)CC(O)c1ccc(Cl)c(Cl)c1", "note": "(stereo not drawn)", "growth inhibition": "98% (active)"},
      {"compound": "FC1(F)C(Cl)=[C]([Hg][C]2=C(Cl)C(F)(F)C(F)(F)C(F)(F)C2(F)F)C(F)(F)C(F)(F)C1(F)F", "growth inhibition": "99% (active)"},
      {"compound": "CCn1c(O)c(C(=O)NC(C)c2ccc([N+](=O)[O-])cc2)c(=O)n(CC)c1=S", "note": "(stereo not drawn)", "growth inhibition": "78% (active)"},
      {"compound": "CC(=O)[O][Hg][c]1ccccc1N", "growth inhibition": "98% (active)"},
      {"compound": "CCC[CH2][Sn]1([CH2]CCC)[O]Cc2nc(C)ccc2[O]1", "growth inhibition": "96% (active)"},
      {"compound": "CCCCCCCCCCCCC(=O)[O][Hg][c]1ccccc1", "growth inhibition": "99% (active)"},
      {"compound": "CN(C)CC1CC2C3CC=C4CC(O)CCC4(C)C3CCC2(C)C1=O", "note": "(stereo not drawn)", "growth inhibition": "90% (active)"},
      {"compound": "CC(=O)O.CC(=O)[O-].CC(=O)[O-].[Co+3].[NH-]CC[NH-].[NH-]CC[NH-]", "growth inhibition": "98% (active)"},
      {"compound": "Nc1nc(CCl)cs1", "growth inhibition": "-7% (inactive)"},
      {"compound": "CC1=CCC2(C)C3CCC4(C)C(O)CCC4C3CCC2(C)C1", "note": "(stereo not drawn)", "growth inhibition": "94% (active)"},
      {"compound": "CC1CCC2(NC1)OC1CC3C4CC=C5CC(O)CCC5(C)C4CCC3(C)C1C2C", "note": "(stereo not drawn)", "growth inhibition": "99% (active)"},
      {"compound": "CCN1CCC(O)(c2ccc(Cl)c(Cl)c2)C(C(=O)c2ccc(Cl)c(Cl)c2)C1", "note": "(stereo not drawn)", "growth inhibition": "98% (active)"},
      {"compound": "O=C(c1ccccc1)c1c(CC(O)c2ccccn2)n(C(=O)c2ccccc2)c2ccccc12", "note": "(stereo not drawn)", "growth inhibition": "93% (active)"},
      {"compound": "CC(O[Si](c1ccccc1)(c1ccccc1)C(C)(C)C)[C@H](NC(=O)OC(C)(C)C)C(=O)O", "note": "(stereo partly drawn)", "growth inhibition": "95% (active)"},
      {"compound": "CC(C)=CC1CC(C)C2(CCC3(C)CC4C(C(=O)CC4(C)O)/C(C=O)=C\\CC32)O1", "note": "(stereo not drawn)", "growth inhibition": "100% (active)"},
      {"compound": "CC(=O)O[C@H]1C[C@@H]2OC3C=C(C)CCC3(C)[C@@]1(C)[C@@]21CO1", "note": "(stereo partly drawn)", "growth inhibition": "99% (active)"},
      {"compound": "O=C1NC(=O)C([N+](=O)[O-])C(=O)N1", "growth inhibition": "43% (inactive)"},
      {"compound": "N#C[S-].[Nd+3].c1ccc(-c2ccccn2)nc1.c1ccc(-c2ccccn2)nc1.c1ccc(-c2ccccn2)nc1", "growth inhibition": "100% (active)"},
      {"compound": "CC(=O)Nc1ccccc1[As](O[As](c1ccccc1)c1ccccc1NC(C)=O)c1ccccc1", "note": "(stereo not drawn)", "growth inhibition": "100% (active)"},
      {"compound": "Oc1cccc[c]1[Hg][Cl]", "growth inhibition": "99% (active)"},
      {"compound": "Nc1nc(N)c(-c2ccc(Cl)c(Cl)c2)c(CCc2ccc(CNC(=O)Nc3ccc(S(=O)(=O)F)cc3)cc2)n1", "growth inhibition": "25% (inactive)"},
      {"compound": "C1CC[N-]CC1.CC(=N\\O)/C(C)=N/O.CC(=N\\O)/C(C)=N/O.OC1[CH-]CCCC1.[Co+2]", "growth inhibition": "13% (inactive)"},
      {"compound": "CC(=O)OC1C2(CC3N4C(=O)C5(CO)SSC4(CC31O)C(=O)N5C)OC(C)C(C)(C)C2=O", "note": "(stereo not drawn)", "growth inhibition": "99% (active)"},
      {"compound": "C[C@H]1C/C=C/[C@H]2[C@@H]3O[C@]3(C)[C@@H](C)[C@H]3[C@H](Cc4ccccc4)NC(=O)[C@]32OC(=O)O/C=C/[C@@](C)(O)C1=O", "growth inhibition": "48% (inactive)"},
      {"compound": "C1CC[N-]CC1.[Cl][Au]([Cl])[Cl]", "growth inhibition": "76% (active)"}
    ]},
    {"assay": "NCI Yeast Anticancer Drug Screen. Data for the bub3 strain (AID 167)", "conditions": "S. cerevisiae bub3 mutant strain, at 50.0 µM, stronger effect = higher value", "procedure,_shortened": "as §1", "values": [
      {"compound": "O=c1[nH]cnc2[nH]cc(CN3CCCCC3)c12", "growth inhibition": "-54.8% (inactive)"},
      {"compound": "NCCBr", "growth inhibition": "-0.55% (inactive) and 1.2% (inactive)"},
      {"compound": "CSc1ncc(COP(=S)(OCc2cnc(SC)nc2N)OCc2cnc(SC)nc2N)c(N)n1", "growth inhibition": "-2.3% (inactive)"},
      {"compound": "O=[N+]([O-])c1ccc(O)c(Cl)c1", "growth inhibition": "64.5% (inactive)"},
      {"compound": "CCN(CC)CC(=O)c1ccc2c(ccc3ccccc32)c1", "growth inhibition": "99.2% (active)"},
      {"compound": "Cc1ccc([C@H]2N[C@@H]2c2ccccn2)cc1", "growth inhibition": "-2.75% (inactive)"},
      {"compound": "CCC1(C2=CCCCC2)C(=O)NC(=S)NC1=O", "growth inhibition": "6.05% (inactive) and 34.2% (inactive)"},
      {"compound": "Cn1cnc(C(=N)[Se])c1N", "growth inhibition": "91.4% (active)"},
      {"compound": "CCOC(=O)NC(=S)[S][Sb]([S]C(=S)NC(=O)OCC)[S]c1nc2ccc(N=Nc3ccc(NS(=O)(=O)c4ccc(NC(=O)C(N5CC5)(N5CC5)N5CC5)cc4)cc3)cc2s1", "growth inhibition": "99.3% (active)"},
      {"compound": "COc1ccccc1/C=C(/C)[N+](=O)[O-]", "growth inhibition": "99.8% (active)"},
      {"compound": "O=c1oc2ccccc2c(O)c1C(c1ccc(OCc2ccccc2)cc1)c1c(O)c2ccccc2oc1=O", "growth inhibition": "60.2% (inactive)"},
      {"compound": "COc1cc(N(CCCl)CCCl)ccc1C=Nc1cccc(Cl)c1", "growth inhibition": "87% (active)"},
      {"compound": "O=[N+]([O-])c1cc2c([N+](=O)[O-])cccc2o1", "growth inhibition": "99.5% (active)"},
      {"compound": "ClCCN(CCCl)c1ccc(C2N(Cc3ccc(N(CCCl)CCCl)cc3Cl)CCCN2Cc2ccc(N(CCCl)CCCl)cc2Cl)cc1", "growth inhibition": "37% (inactive)"},
      {"compound": "CCN(Cc1ccccc1)CC(O)c1ccc(Cl)c(Cl)c1", "note": "(stereo not drawn)", "growth inhibition": "70.3% (active)"},
      {"compound": "FC1(F)C(Cl)=[C]([Hg][C]2=C(Cl)C(F)(F)C(F)(F)C(F)(F)C2(F)F)C(F)(F)C(F)(F)C1(F)F", "growth inhibition": "75% (active)"},
      {"compound": "CCn1c(O)c(C(=O)NC(C)c2ccc([N+](=O)[O-])cc2)c(=O)n(CC)c1=S", "note": "(stereo not drawn)", "growth inhibition": "89.3% (active)"},
      {"compound": "CC(=O)[O][Hg][c]1ccccc1N", "growth inhibition": "92.1% (active)"},
      {"compound": "CCC[CH2][Sn]1([CH2]CCC)[O]Cc2nc(C)ccc2[O]1", "growth inhibition": "83.7% (active)"},
      {"compound": "CCCCCCCCCCCCC(=O)[O][Hg][c]1ccccc1", "growth inhibition": "100% (active)"},
      {"compound": "CN(C)CC1CC2C3CC=C4CC(O)CCC4(C)C3CCC2(C)C1=O", "note": "(stereo not drawn)", "growth inhibition": "79% (active)"},
      {"compound": "CC(=O)O.CC(=O)[O-].CC(=O)[O-].[Co+3].[NH-]CC[NH-].[NH-]CC[NH-]", "growth inhibition": "-1.65% (inactive)"},
      {"compound": "Nc1nc(CCl)cs1", "growth inhibition": "52.4% (inactive) and 4.7% (inactive)"},
      {"compound": "CC1=CCC2(C)C3CCC4(C)C(O)CCC4C3CCC2(C)C1", "note": "(stereo not drawn)", "growth inhibition": "39.5% (inactive)"},
      {"compound": "CC1CCC2(NC1)OC1CC3C4CC=C5CC(O)CCC5(C)C4CCC3(C)C1C2C", "note": "(stereo not drawn)", "growth inhibition": "90.2% (active) and 99.1% (active)"},
      {"compound": "CCN1CCC(O)(c2ccc(Cl)c(Cl)c2)C(C(=O)c2ccc(Cl)c(Cl)c2)C1", "note": "(stereo not drawn)", "growth inhibition": "98.8% (active)"},
      {"compound": "O=C(c1ccccc1)c1c(CC(O)c2ccccn2)n(C(=O)c2ccccc2)c2ccccc12", "note": "(stereo not drawn)", "growth inhibition": "74.2% (active)"},
      {"compound": "CC(O[Si](c1ccccc1)(c1ccccc1)C(C)(C)C)[C@H](NC(=O)OC(C)(C)C)C(=O)O", "note": "(stereo partly drawn)", "growth inhibition": "55.5% (inactive)"},
      {"compound": "CC(C)=CC1CC(C)C2(CCC3(C)CC4C(C(=O)CC4(C)O)/C(C=O)=C\\CC32)O1", "note": "(stereo not drawn)", "growth inhibition": "94.5% (active)"},
      {"compound": "CC(=O)O[C@H]1C[C@@H]2OC3C=C(C)CCC3(C)[C@@]1(C)[C@@]21CO1", "note": "(stereo partly drawn)", "growth inhibition": "92.7% (active) and 2.9% (inactive)"},
      {"compound": "O=C1NC(=O)C([N+](=O)[O-])C(=O)N1", "growth inhibition": "66.8% (inactive)"},
      {"compound": "N#C[S-].[Nd+3].c1ccc(-c2ccccn2)nc1.c1ccc(-c2ccccn2)nc1.c1ccc(-c2ccccn2)nc1", "growth inhibition": "93% (active)"},
      {"compound": "CC(=O)Nc1ccccc1[As](O[As](c1ccccc1)c1ccccc1NC(C)=O)c1ccccc1", "note": "(stereo not drawn)", "growth inhibition": "99.5% (active)"},
      {"compound": "Oc1cccc[c]1[Hg][Cl]", "growth inhibition": "99.5% (active)"},
      {"compound": "Nc1nc(N)c(-c2ccc(Cl)c(Cl)c2)c(CCc2ccc(CNC(=O)Nc3ccc(S(=O)(=O)F)cc3)cc2)n1", "growth inhibition": "25% (inactive)"},
      {"compound": "C1CC[N-]CC1.CC(=N\\O)/C(C)=N/O.CC(=N\\O)/C(C)=N/O.OC1[CH-]CCCC1.[Co+2]", "growth inhibition": "-5.4% (inactive)"},
      {"compound": "CC(=O)OC1C2(CC3N4C(=O)C5(CO)SSC4(CC31O)C(=O)N5C)OC(C)C(C)(C)C2=O", "note": "(stereo not drawn)", "growth inhibition": "91.5% (active)"},
      {"compound": "C[C@H]1C/C=C/[C@H]2[C@@H]3O[C@]3(C)[C@@H](C)[C@H]3[C@H](Cc4ccccc4)NC(=O)[C@]32OC(=O)O/C=C/[C@@](C)(O)C1=O", "growth inhibition": "83.2% (active)"},
      {"compound": "C1CC[N-]CC1.[Cl][Au]([Cl])[Cl]", "growth inhibition": "48.9% (inactive)"}
    ]}
  ]
}
